The nature of test [1]: CEETOX_H295R_OHPROG: CeeTox H295R High-throughput Steroidogenesis Assay for OH-Progesterone (OHPROG) (AID 2283435).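 For AC50: 17alpha-hydroxyprogesterone secreted into medium measured by HPLC-MS/MS.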 As to conditions: actives raise or lower the signal. In short, it runs like this: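 Secreted 17alpha-hydroxyprogesterone is read by tandem MS from media of forskolin-primed H295R cells dosed with chemical for 48 h. Activity is fitted in both directions against DMSO baseline; cytotoxic concentrations are re-tested diluted.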

The nature of test [2]: CEETOX_H295R_CORTIC: CeeTox H295R High-throughput Steroidogenesis Assay for Corticosterone (CORTIC) (AID 2283437).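 Note: corticosterone secreted into medium quantified by mass spectrometry.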 As to conditions: actives raise or lower the signal. In short, it runs like this:
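Corticosterone secreted into medium is measured by reverse-phase HPLC with tandem MS following liquid-liquid extraction. Cells are forskolin-stimulated (10 uM, 48 h) before 48 h test exposure; activity fitted in both directions against DMSO.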

Test [3] is described as follows: CEETOX_H295R_CORTISOL: CeeTox H295R High-throughput Steroidogenesis Assay for Cortisol (AID 2283438).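 Note: cortisol secreted into medium quantified by LC-MS/MS.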 As to conditions: actives raise or lower the signal. In short, it runs like this:
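Human adrenocortical H295R cells (passage ≤10) received test chemicals for 48 h after forskolin priming. Secreted cortisol was measured by LC-MS/MS.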

The nature of test [4]: CEETOX_H295R_DOC: CeeTox H295R High-throughput Steroidogenesis Assay for DOC (AID 2283439). As to conditions: actives raise or lower the signal. In short, it runs like this: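 Secreted DOC was quantified from H295R media by HPLC-MS/MS after 48 h chemical exposure following 48 h forskolin (10 uM) prestimulation. Values were fitted in both directions relative to DMSO, the negative control and baseline.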

The nature of test [5]: CEETOX_H295R_ESTRADIOL: CeeTox H295R High-throughput Steroidogenesis Assay for Estradiol (AID 2283440).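 Note: estradiol secreted into medium quantified by LC-MS/MS after dansyl derivatisation.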 As to conditions: actives raise or lower the signal. The gist of the method: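 Estradiol secreted into the medium was measured by tandem mass spectrometry after liquid-liquid extraction and dansylation. Human H295R cells had been forskolin-primed (10 uM, 48 h) before a 48 h chemical exposure with 0.1% DMSO.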

The nature of test [6]: CEETOX_H295R_ESTRONE: CeeTox H295R High-throughput Steroidogenesis Assay for Estrone (AID 2283441).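 Note: estrone secreted into medium measured by LC-MS/MS after dansyl derivatization.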 The following applies: actives raise or lower the signal. The gist of the method: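 H295R cells; 48 h forskolin (10 uM) prestimulation; 48 h compound exposure, 0.1% DMSO final. Medium estrone: MTBE extraction, dansyl derivatization, HPLC-MS/MS. Bidirectional fit vs DMSO.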
A short description of test [7]: CEETOX_H295R_PROG: CeeTox H295R High-throughput Steroidogenesis Assay for Progesterone (PROG) (AID 2283442).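 For AC50: human H295R adrenal cells primed with 10 µM forskolin before dosing; progesterone secreted into medium by H295R cells measured by HPLC-MS/MS.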 As to conditions: actives raise or lower the signal. In short, it runs like this: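 Steps: seed H295R cells and let them adhere overnight; prime 48 h with 10 uM forskolin; dose with compound in DMSO at 0.1% final for 48 h; extract medium steroids with MTBE; measure progesterone by LC-MS/MS. MTT viability was run in the same wells.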

Read-out in test [8]: Tumor necrosis factor receptor superfamily member 6 (Homo sapiens) (UniProt P25445)
Description: LTEA_HepaRG_FAS: Life Technologies and Expression Analysis (LTEA) Assay for Fas cell surface death receptor (FAS) using HepaRG (AID 2283447). As to conditions: mRNA level, 48 h; actives raise or lower the signal. The gist of the method:
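FAS transcript level was measured by TaqMan qRT-PCR against three housekeeping genes after 48 h chemical exposure. Cells were HepaRG, 0.5% DMSO vehicle, with a top concentration of 100 uM and half-log dilutions over eight points, in duplicate.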

Read-out in test [9]: Fatty acid synthase (Homo sapiens) (UniProt P49327)
As to the kind of experiment: LTEA_HepaRG_FASN: Life Technologies and Expression Analysis (LTEA) Assay for Fatty Acid Synthase (FASN) using HepaRG (AID 2283448).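 For AC50: differentiated human HepaRG liver cells in serum-free induction medium.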 The following applies: mRNA level, 48 h; actives raise or lower the signal. The gist of the method:
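Transcript-level assay: HepaRG liver cells are treated for 48 h across an eight-point range topping at 100 uM, and FASN mRNA, normalized to three housekeeping genes, is compared with DMSO controls in both directions.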

A short description of test [10]: CEETOX_H295R_ANDR: CeeTox H295R High-throughput Steroidogenesis Assay for Androstenedione (ANDR) (AID 2283436).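 Note: human H295R adrenal cells exposed for 48 h with androstenedione measured in medium.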 The following applies: actives raise or lower the signal. In short, it runs like this: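 Read-out is androstenedione secreted into medium, measured by tandem mass spectrometry after liquid-liquid extraction. Cells were H295R, dosed for 48 h per modified OECD 456; activity fitted in both directions relative to DMSO.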

This is an account of results in PubChem BioAssay (EPA / NIEHS).

Activity calls are given as the source filed them. Rule for the calls: active = hit-call score of the fitted dose curve at least 0.9, where 1 is the maximum; inactive = score below 0.9.

Fatty acid synthase (Homo sapiens), sequence (P49327 whole entry, looked up): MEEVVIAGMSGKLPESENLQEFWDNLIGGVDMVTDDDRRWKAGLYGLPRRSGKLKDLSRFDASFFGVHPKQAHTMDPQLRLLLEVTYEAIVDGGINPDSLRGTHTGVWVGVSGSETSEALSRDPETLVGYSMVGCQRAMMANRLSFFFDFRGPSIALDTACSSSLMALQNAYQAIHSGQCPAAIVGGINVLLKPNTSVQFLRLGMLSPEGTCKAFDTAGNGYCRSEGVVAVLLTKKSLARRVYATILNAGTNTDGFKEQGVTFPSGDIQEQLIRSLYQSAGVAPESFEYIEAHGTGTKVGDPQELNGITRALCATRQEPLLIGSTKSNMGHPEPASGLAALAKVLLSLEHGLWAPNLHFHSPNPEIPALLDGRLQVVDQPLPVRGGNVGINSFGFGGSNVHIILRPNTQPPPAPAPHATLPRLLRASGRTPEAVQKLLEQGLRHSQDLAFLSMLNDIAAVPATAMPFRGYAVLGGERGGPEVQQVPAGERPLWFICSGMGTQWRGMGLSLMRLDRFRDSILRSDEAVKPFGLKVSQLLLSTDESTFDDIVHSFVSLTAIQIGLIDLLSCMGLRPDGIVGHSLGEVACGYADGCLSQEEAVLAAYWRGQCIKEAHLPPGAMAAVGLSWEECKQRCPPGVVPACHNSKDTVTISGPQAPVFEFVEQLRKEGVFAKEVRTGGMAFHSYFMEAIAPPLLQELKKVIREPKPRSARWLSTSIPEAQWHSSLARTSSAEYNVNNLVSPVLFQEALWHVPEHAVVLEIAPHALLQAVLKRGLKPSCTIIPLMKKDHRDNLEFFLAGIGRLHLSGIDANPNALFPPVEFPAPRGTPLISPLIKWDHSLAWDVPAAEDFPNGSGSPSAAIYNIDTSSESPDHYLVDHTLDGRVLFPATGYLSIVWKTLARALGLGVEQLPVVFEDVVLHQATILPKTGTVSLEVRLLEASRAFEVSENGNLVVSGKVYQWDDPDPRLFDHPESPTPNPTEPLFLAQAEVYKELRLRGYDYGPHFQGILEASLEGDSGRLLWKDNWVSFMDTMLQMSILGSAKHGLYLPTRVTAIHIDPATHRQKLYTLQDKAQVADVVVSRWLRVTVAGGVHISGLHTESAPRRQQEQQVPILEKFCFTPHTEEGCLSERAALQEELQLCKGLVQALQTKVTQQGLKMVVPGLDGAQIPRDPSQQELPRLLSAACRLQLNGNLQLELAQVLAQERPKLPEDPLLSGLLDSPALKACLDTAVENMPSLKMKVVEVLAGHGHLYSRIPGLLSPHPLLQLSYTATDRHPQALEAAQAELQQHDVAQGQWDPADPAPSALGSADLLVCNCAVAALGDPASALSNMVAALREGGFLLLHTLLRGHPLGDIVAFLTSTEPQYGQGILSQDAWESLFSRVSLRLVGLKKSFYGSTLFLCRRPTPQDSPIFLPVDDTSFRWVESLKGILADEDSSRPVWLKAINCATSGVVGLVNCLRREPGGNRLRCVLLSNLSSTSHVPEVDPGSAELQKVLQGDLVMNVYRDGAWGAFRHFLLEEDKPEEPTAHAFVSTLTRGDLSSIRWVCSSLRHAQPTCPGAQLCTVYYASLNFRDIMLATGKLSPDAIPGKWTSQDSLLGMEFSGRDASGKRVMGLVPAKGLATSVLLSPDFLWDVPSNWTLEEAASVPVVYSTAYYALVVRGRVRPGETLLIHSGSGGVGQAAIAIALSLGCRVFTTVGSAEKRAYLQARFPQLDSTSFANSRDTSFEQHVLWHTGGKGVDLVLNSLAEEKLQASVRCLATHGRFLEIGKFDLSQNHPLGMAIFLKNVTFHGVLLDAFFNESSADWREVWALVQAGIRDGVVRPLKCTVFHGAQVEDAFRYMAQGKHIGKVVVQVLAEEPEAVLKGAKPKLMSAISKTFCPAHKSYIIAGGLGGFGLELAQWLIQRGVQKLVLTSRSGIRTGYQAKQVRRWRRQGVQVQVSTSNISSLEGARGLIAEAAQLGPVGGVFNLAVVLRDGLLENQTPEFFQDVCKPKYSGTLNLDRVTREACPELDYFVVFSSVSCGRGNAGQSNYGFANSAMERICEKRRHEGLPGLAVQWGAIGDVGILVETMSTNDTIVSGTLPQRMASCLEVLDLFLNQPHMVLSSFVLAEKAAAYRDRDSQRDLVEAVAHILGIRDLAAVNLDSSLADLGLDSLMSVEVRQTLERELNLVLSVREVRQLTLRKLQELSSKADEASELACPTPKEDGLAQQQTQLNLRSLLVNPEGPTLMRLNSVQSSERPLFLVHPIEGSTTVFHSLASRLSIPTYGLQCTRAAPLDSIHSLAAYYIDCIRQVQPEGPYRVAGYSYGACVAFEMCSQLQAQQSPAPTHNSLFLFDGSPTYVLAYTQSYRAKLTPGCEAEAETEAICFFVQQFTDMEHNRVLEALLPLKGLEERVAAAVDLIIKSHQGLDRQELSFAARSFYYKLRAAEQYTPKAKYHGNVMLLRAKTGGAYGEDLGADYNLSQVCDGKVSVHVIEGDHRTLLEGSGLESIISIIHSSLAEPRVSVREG

On to `Oc1cccc(O)c1`, for which the compound was classed as inactive in test [1], in test [2], in test [3], in test [4], in [5] and in test [6]. Also, the call in [7], in test [8] and in test [9] was inactive.

Turning to `COc1ccc([N+](=O)[O-])cc1N`, the concentration at half-maximal activity (AC50) in [1] is 6.07 µM (active); in [2] it was 8.72 µM (active); in test [3] it was 44.6 µM (active); in [4] it was 10.6 µM (active); in test [7], 14.2 µM (active). For the same compound, the compound was classed as inactive in [5], in [6], in test [8] and in test [9].

As for `O=c1c(-c2ccc(O)cc2)coc2cc(O)ccc12`, the AC50 in test [1] is 26.5 µM (active); in test [10] it was 15.2 µM (active); in [2], 1.22 µM (active); in [3], 8.88 µM (active); in test [4] it was 3.19 µM (active); in test [7], 4.62 µM (active). Besides, the compound was called inactive in test [5], in test [6], in test [8] and in [9].

Turning to `Nc1cccc2c(N)cccc12`, the AC50 in [1] was 1.78 µM (active); in test [3], 5 µM (active); in test [4], 2.73 µM (active); in test [7] it was 2.44 µM (active); in [9], 18.3 µM (active). The compound was called inactive in test [10], in test [2], in [5], in test [6] and in test [8].

Consider `O=C(O)c1ccccc1C(c1ccc(O)cc1)c1ccc(O)cc1`, for which the concentration at half-maximal activity (AC50) in test [1] was 7.38 µM (active); in test [4], 6.89 µM (active); in [7], 10.2 µM (active). For the same compound, the outcome in [10], in test [2], in test [3], in [5], in test [6] and in [8] was inactive. Also, the call in test [9] was inactive.

`CC#C[C@]1(O)CC[C@H]2[C@@H]3CCC4=CC(=O)CCC4=C3[C@@H](c3ccc(N(C)C)cc3)C[C@@]21C`: the AC50 in test [1] is 0.218 µM (active); in test [7] it was 3.9 µM (active); in test [8] it was 22 µM (active); in test [9], 4.54 µM (active). In addition, the compound was classed as inactive in test [5] and in [6].

Regarding `CC(C)(C)c1ccc(O)c(C(C)(C)C)c1`, the result in test [8] and in test [9] was inactive.

As for `C#C[C@]1(O)CC[C@H]2[C@@H]3CCC4=CC(=O)CC[C@@H]4[C@H]3CC[C@@]21C`, the call in [2] and in test [8] was inactive. Also, in [9], the AC50 is 50 µM (active).

Consider `CCCCCCCCCCCCCCCS(=O)(=O)Oc1ccccc1`, for which the AC50 was 5.48 µM (active) in [1], 3.8 µM (active) in test [4] and 4.08 µM (active) in test [7]. Moreover, the outcome in [2], in test [3], in test [5], in test [6], in [8] and in test [9] was inactive.

Consider `CCCCCCCCC(=O)O`, for which the outcome in test [1], in test [2], in [3], in test [4], in [5] and in test [6] was inactive. In addition, the result in [7], in [8] and in test [9] was inactive.

With `CCCCC(CC)COC(=O)CCCCC(=O)OCc1ccccc1` (stereo not given), the compound was called inactive in [8] and in test [9].

For `CCCOC(=O)c1ccc(O)cc1`, the AC50 was 7.73 µM (active) in [1], 79.4 µM (active) in test [3], 26.8 µM (active) in test [4] and 5.71 µM (active) in test [7]. The result in [2], in [5], in test [6] and in test [8] was inactive.

On to `CC1=C(/C=C/C(C)=C/C=C/C(C)=C/C(=O)O)C(C)(C)CCC1`, for which the result in test [1], in [3] and in test [8] was inactive. Also, the figures for the AC50 in test [4] and in test [7] were 7.19 µM (active) and 8.11 µM (active), respectively.

For the compound `CCCCCCCCOC(=O)CCCCCCCCC(=O)OCCCCCCCC`, the compound was called inactive in [8] and in [9].

In the case of `CCCCCCC(=O)O`, the compound was classed as inactive in test [8] and in test [9].

For `c1ccc2c(c1)ccc1ccccc12`, the AC50 in test [1] was 55.1 µM (active). Besides, the compound was classed as inactive in test [2], in test [7], in test [8] and in test [9].

As for `OC1CCC(C2CCCCC2)CC1` (stereo not given), the compound was classed as inactive in test [1], in [3], in test [4], in test [5], in test [7] and in [8]. Moreover, in [9], the compound was classed as inactive. For the same compound, the AC50 in [2] was 23.2 µM (active).

For the compound `c1ccc2cc3c(ccc4ccccc43)cc2c1`, the AC50 in [1] was 6.08 µM (active); in [9], 4.82 µM (active). Further, the compound was classed as inactive in [7] and in test [8].

Take `CCc1nn(C2CCCCC2)c2cc(C3(C#N)CCC(C(=O)O)CC3)ccc12` (stereo not given): the result in [1], in [2], in test [3], in test [4], in test [5] and in test [6] was inactive. The result in test [7] was inactive. The AC50 in test [8] is 31.1 µM (active); in test [9] it was 85.1 µM (active).

With `Cc1cc(C)c(O)c(C)c1`, the compound was classed as inactive in [8] and in test [9].

Regarding `NC(=O)N1C(=O)C(C(=O)c2cc(Cl)cs2)c2cc(F)c(Cl)cc21` (stereo not given), the call in test [8] and in test [9] was inactive.

As to `CN1CCN(c2ccccc2/C=C2\SCCN(c3ccc(Cl)c(Cl)c3)C2=O)CC1`, the result in test [8] and in [9] was inactive.

On to `CC(O)CO` (stereo not given), for which the result in [8] and in test [9] was inactive.

As to `CCCCOCCO`, the call in test [8] and in test [9] was inactive.

For `OCCC(F)(F)C(F)(F)C(F)(F)C(F)(F)C(F)(F)C(F)(F)C(F)(F)C(F)(F)F`, the outcome in [8] and in [9] was inactive.

In the case of `CCC(C)(C)C1CCC(O)CC1` (stereo not given), the call in test [8] and in [9] was inactive.

`OC1CCCCC1`: the result in test [8] and in [9] was inactive.

In the case of `ClC1=C(Cl)C(Cl)(Cl)C(Cl)=C1Cl`, the compound was classed as inactive in [8] and in test [9].

In the case of `CC(=O)CC(C)(C)O`, the call in [8] and in [9] was inactive.

With `Oc1cc2ccccc2c2ccccc12`, the compound was classed as inactive in [8] and in test [9].

Take `O=C(O)Cc1cc(I)c(Oc2cc(I)c(O)c(I)c2)c(I)c1`: the compound was classed as inactive in test [8]. In test [9], the half-maximal activity concentration (AC50) is 60.2 µM (active).

Regarding `CC[C@H](c1ccc(O)cc1)[C@@H](CC)c1ccc(O)cc1`, the AC50 is 89.3 µM (active) in test [8] and 76.2 µM (active) in [9].

Regarding `CC(C)(C)c1cccc(C(C)(C)C)c1O`, the compound was called inactive in [8] and in test [9].
